# Data as given in PMC4336329 (PLoS ONE, 2015).
# Screen size: about 310,000 compounds; about 14,000 (4.5%) showed an effect of 50% or more. The effect is printed as a negative number. This is one part of a sample in which strong results are shown more often than they occur.
# Target: human ether-à-go-go-related gene (hERG) potassium channel (human, UniProt Q12809)
# Assay: primary screen, population patch clamp on CHO cells stably expressing hERG; higher = less effect of the substance
# 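Note: peak tail current of the secondary pulse compared with the same well before compound.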
# human ether-à-go-go-related gene (hERG) potassium channel, sequence (Q12809 whole entry, looked up): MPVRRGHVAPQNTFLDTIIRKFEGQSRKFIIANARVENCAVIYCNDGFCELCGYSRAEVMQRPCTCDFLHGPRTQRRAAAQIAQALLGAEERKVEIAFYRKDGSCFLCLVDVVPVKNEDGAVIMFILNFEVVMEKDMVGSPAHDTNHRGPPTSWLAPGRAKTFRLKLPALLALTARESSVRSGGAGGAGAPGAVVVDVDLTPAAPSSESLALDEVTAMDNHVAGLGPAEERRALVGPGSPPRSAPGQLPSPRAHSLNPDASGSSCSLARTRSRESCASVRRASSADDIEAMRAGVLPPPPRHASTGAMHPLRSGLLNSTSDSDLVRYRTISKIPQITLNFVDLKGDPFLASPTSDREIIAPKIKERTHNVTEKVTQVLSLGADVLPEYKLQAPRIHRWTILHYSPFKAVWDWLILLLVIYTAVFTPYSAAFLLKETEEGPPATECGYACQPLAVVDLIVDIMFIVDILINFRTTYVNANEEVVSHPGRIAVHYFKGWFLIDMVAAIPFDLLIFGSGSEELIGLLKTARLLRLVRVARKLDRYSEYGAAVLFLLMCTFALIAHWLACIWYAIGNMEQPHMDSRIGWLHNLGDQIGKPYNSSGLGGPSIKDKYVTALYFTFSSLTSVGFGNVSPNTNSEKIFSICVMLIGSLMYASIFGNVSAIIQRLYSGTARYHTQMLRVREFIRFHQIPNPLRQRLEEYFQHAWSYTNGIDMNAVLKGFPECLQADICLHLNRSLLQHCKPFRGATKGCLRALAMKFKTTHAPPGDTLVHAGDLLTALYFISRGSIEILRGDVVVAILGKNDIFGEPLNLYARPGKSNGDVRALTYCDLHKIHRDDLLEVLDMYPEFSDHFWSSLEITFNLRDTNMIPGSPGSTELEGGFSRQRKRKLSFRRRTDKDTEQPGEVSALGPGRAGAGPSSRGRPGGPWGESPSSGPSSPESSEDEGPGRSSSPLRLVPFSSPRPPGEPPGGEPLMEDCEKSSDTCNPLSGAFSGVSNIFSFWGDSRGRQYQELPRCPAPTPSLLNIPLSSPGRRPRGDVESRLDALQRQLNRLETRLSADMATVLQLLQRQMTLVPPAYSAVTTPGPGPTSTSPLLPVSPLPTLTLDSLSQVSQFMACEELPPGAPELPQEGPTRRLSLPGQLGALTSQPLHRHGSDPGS
row,SMILES,"hERG current change (%, negative = inhibition) at 10uM [%]"
1,O=C(NC(=S)N1CCOCC1)c1cc2ccccc2o1,12.7
2,O=C(Nc1nc(COc2ccccc2)cs1)c1ccccc1F,24.9
3,Cc1ccc(NC(=O)NCCN2CCCCC2)cc1,-11
4,CNc1ccc(Br)cc(C(=O)/C=C/c2cccc(OC)c2)c1=O,-1.19
5,N#C/C(=C\c1c(N2CCN(c3ccccc3)CC2)nc2ccccn2c1=O)S(=O)(=O)c1ccccc1,2.28
6,C/C=C(\C)C(=O)NCCN1C2=NC[C@H](Cc3ccccc3)N2C[C@@H]1Cc1ccc(OC)cc1,-73.3
7,COc1ccc(S(=O)(=O)N2Cc3ccccc3CC2C(=O)N2CCOCC2)cc1OC (centres unmarked),-18.7
8,COc1ccccc1OCC(O)Cn1c(=N)n(CCN2CCCCC2)c2ccccc21.Cl (centres unmarked),-65.4
9,CCOC(=O)c1c(NC=O)sc2c1CCC2,-2.89
10,O=C(c1ccco1)N1CCN(C(=O)c2ccc(COc3ccc(F)cc3)o2)CC1,-62.6
11,O=C(OCc1ccccc1F)c1ccc2c(c1)OCCO2,7.26
12,COc1ccc(C(=O)c2oc3ccccc3c2NC(C)=O)cc1,0.829
13,Cc1ccc(/C(O)=C2/C(=O)C(=O)N(CCN3CCOCC3)C2c2cccs2)cc1 (centres unmarked),8.67
14,Cc1ccc(CN2C3CCCC2CC(NC(=O)c2ccc(F)cc2)C3)cc1 (centres unmarked),-74.1
15,COCCCNCCOCCOc1ccc(Cl)cc1C(C)(C)C.O=C(O)C(=O)O,-50.6
16,CCOc1ccc(C(=O)NCC(C)NC(=O)c2ccc(OCC)cc2)cc1 (centres unmarked),24.5
17,Cc1cccc(C(=O)N2CCC(c3nc(-c4ccc(S(=O)(=O)N5CCOCC5)cc4)no3)CC2)c1,-3.33
18,O=C(COc1cccc2c1CCN(Cc1ccc(Cl)cc1)C2=O)N1CCOCC1,-60.2
19,N#CCSc1nc2ccccc2c(=O)n1CCCC(=O)NCc1ccco1,-33.7
20,c1csc(-c2nnc(NC3CCCCC3)c3ccccc23)c1,-75.4
21,O=C(COC(=O)C1CC(=O)N(c2nc(-c3ccccc3)cs2)C1)c1ccccc1 (centres unmarked),26.9
22,Cc1ccc(-n2nc(C)c(NS(=O)(=O)c3ccccc3)c2C)cc1C,-16.9

row,SMILES,"hERG current change (%, negative = inhibition) at 10uM [%]"
1,O=C1CCCC2=C1C(c1ccncc1)Nc1ccccc1N2 (centres unmarked),10.2
2,CC(=O)c1ccc(O)c(CSC2=NCCS2)c1,19.8
3,Cl.N=c1sccn1CC(=O)Nc1cccc(S(N)(=O)=O)c1,12.5
4,CCCOc1ccc(N2C(=O)CC(N3CCOCC3)C2=O)cc1 (centres unmarked),-3.38
5,O=C(Nc1ccc(C(=O)N2CCOCC2)cc1)c1cccs1,19.7
6,CCc1ccc(NC(=O)CSC2=C(C#N)C(c3ccco3)C3=C(CCCC3=O)N2)cc1 (centres unmarked),-1.71
7,CCCCn1c(NS(=O)(=O)c2ccccc2)c(C(=O)OCC)c2nc3ccccc3nc21,-23.9
8,COC(=O)c1ccc(C(=O)OC)c(NC(=O)CS(=O)(=O)Cc2ccccc2)c1,-53.2
9,COc1ccc2cc(C(=O)C3CCCN(C(=O)Cc4c(C)noc4C)C3)ccc2c1 (centres unmarked),-68.5
10,COc1ccc(OC)c(CNc2ccc3c(c2)nc(C)n3C)c1,-68.4
11,CCOc1cccc(CN2CCCC(CNC(=O)c3cccc(OC)c3OC)C2)c1 (centres unmarked),-9.11
12,Fc1ccc2[nH]c3c(N4CCN(C5CCCCC5)CC4)ncnc3c2c1,-46.7
13,COc1ccc(CCN(Cc2cccs2)S(=O)(=O)c2ccc(S(=O)(=O)N(C)C3CCCCC3)cc2)cc1OC,2.56
14,Cc1ccc(-c2noc(-c3ccno3)n2)cc1,9.19
15,CCOc1ccccc1Nc1cc(C)nc2ccc(C)cc12,-70.1
16,O=C(c1ccco1)N1CCN(C(=S)Nc2ccc(F)c(Cl)c2)CC1,-71.9
17,CCn1c(-c2ccc(N)cc2)nc2ccccc21,4.21
18,CN(C(=O)CSc1ncc(C(F)(F)F)cc1Cl)c1c(N)n(Cc2ccccc2)c(=O)[nH]c1=O,8.25
19,Cc1ccc(CN2CCN(Cc3cc(=O)c4ccccc4[nH]3)CC2CCO)o1 (centres unmarked),-30.8
20,CC(=O)N1N=C(c2cccnc2)OC1c1ccc(C(C)C)cc1 (centres unmarked),-30.1
21,CC(=O)N1CCN(c2ccc(NC(=O)c3ccc(OCc4ccccc4)cc3)cc2)CC1,16.7
22,CC1CCCN(CC(O)COCC2COc3ccccc3O2)C1.Cl (centres unmarked),-28.2
